Measurements taken from PubChem BioAssay AID463175 (Southern Research Specialized Biocontainment Screening …, 2010).
Calls of active or inactive are those of the source.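 How the source made its calls: active means inhibition above 40% at one or more tested concentrations in the dose response counterscreen; inactive means inhibition below 40% at every dose tested.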

experiment: general growth reporter, non-PhoP nmpC promoter – synthesized compounds, set 5, counter-screen for PhoP regulon inhibitor project, late-stage follow-up (AID 463175); settings: S. Typhimurium non-PhoP-regulated nmpC promoter-GFP fluorescence (growth counterscreen), 4 h; series mostly up to 150 µM

| Compound | outcome |
| --- | --- |
| COc1cccc(NC(=O)N2CCCN(Cc3ccccc3F)C2)c1 | inactive |
| O=C1C2=C(Nc3ccccc3SC2c2cccnc2)c2ccccc21 (stereo unspecified) | inactive |
| O=C1C2=C(Nc3ccccc3SC2c2cccc(Br)c2)c2ccccc21 (stereo unspecified) | inactive |
| O=C1C2=C(Nc3ccccc3SC2c2ccc(Cl)cc2)c2ccccc21 (stereo unspecified) | inactive |
| Cc1ccc(C2Sc3ccccc3N=C3c4ccccc4CC32)cc1 (stereo unspecified) | inactive |
| Clc1ccc(C2Sc3ccccc3N=C3c4ccccc4CC32)cc1 (stereo unspecified) | inactive |
